Mtb FBA inh: Mtb fructose-bisphosphate aldolase inhibition | P9WQA3 | hit rate 2.3% among 360,000 | AID 588726 | purified M. tuberculosis FBA, fluorescence read-out | inhibition, % at 1 µM;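 note: 0% = vehicle and 100% = reference inhibitor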
Target sequence (P9WQA3 whole entry, looked up): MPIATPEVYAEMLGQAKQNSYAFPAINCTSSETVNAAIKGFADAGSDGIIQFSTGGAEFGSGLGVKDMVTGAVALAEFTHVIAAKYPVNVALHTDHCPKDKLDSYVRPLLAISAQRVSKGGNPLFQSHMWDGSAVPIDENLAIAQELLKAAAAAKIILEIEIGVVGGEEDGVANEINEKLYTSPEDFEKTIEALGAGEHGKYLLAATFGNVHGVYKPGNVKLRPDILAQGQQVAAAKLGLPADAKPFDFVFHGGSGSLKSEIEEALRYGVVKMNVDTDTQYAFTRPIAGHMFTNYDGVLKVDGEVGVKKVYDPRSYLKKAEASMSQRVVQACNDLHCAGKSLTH
RecA splice inh: inhibitors of M. tuberculosis RecA intein splicing. cell-free RecA intein splicing, fluorescence. AID 2221. hit rate 0.75% among 290,000. inhibition, % (concentration not given with the values); in the data active = inhibition above about 30%;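 note: 0% = vehicle wells and 100% = reference inhibitor control wells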
CCHF vOTU inh: CCHFV vOTU protease inhibition | Pep-AMC fluorescence | inhibition, % at 11.5 µM | hit rate 0.55% among 370,000; in the data active = inhibition above about 30%; note: 0% = vehicle wells with enzyme and 100% = no enzyme wells
GDH-TPI counter-1: inhibits GDH-TPI coupling enzymes, artifact for Mtb FBA screen; inhibition, % at 4.8 µM; hit rate 1.2% among 360,000; GDH-TPI coupled enzyme counterscreen, NADH absorbance; in the data active = inhibition above about 30%;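 note: 0% = DMSO wells and 100% = wells lacking the enzyme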
Mtb betalactam: beta-lactam sensitization of Mtb H37Rv; M. tuberculosis H37Rv growth with meropenem, percent inhibition; inhibition, % at 25 µM; hit rate 0.27% among 330,000; call rule not given here;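 note: growth measured after seven days incubation then overnight dye step; 0% = bacteria only wells and 100% = bacteria with antibiotic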
Mtb FBA inh conf: Mtb FBA inhibition, confirmed; hit rate 78% among 5,600; shares compounds with Mtb FBA inh; purified M. tuberculosis FBA, fluorescence read-out; inhibition, % at 1 µM;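 note: 0% = vehicle wells and 100% = reference inhibitor wells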
GDH-TPI counter-2: counter-screen for M. tuberculosis FBA inhibitors: GDH-TPI coupled enzyme inhibition; shares compounds with Mtb FBA inh; GDH-TPI coupled enzyme counterscreen, fluorescence; inhibition, % at 1 µM; hit rate 81% among 5,600; in the data active = inhibition above about 10%
GDH-TPI DR: GDH-TPI dose response counter-screen for Mtb FBA; shares compounds with Mtb FBA inh; GDH-TPI coupled enzyme assay, fluorescence, artifact counterscreen; IC50, µM; hit rate 79% among 170; AID 652145; call rule not given here
An asterisk follows results filed as active; i = inactive; . = not tested or not shown; + = active, no number. Sampled rows, rich in hits. Any-hit rate of the full collection: about 4.2%. Cut-off read from the data, not from the text of the source, unless noted: active = inhibition above about 27%; inactive = the rest.

SMILES | Mtb FBA inh | RecA splice inh | CCHF vOTU inh | GDH-TPI counter-1 | Mtb betalactam | Mtb FBA inh conf | GDH-TPI counter-2 | others
CCCc1[nH]nc2c1C(C1CCCCC1)C(C#N)=C(N)O2 (stereo not given) | -2.8 | -5.2 | 6.3 | 4.7 | -0.1 | . | .
Cn1c(=O)n(Cc2ccc(F)cc2)c(=O)c2c1nc1n2CCCN1C1CCCCC1 | 29.2* | -1.5 | 0.5 | 1.2 | 99.6 | 153.6* | 147.3*
Cc1cc(OCC(=O)N[C@@H](Cc2ccccc2)C(=O)O)c2c3c(c(=O)oc2c1)CCCC3 | 50.6* | -0.7 | -14.1 | -5.9 | 2.0 | 160.9* | 117.0*
CNc1ccc2ncc(-c3ccccc3NC(C)=O)n2n1 | 47.0* | . | -27.0 | 6.7 | . | 0.5 | -3.6
CCOc1ccc2nc(NCCCNS(=O)(=O)c3ccccc3)c(C#N)cc2c1 | 36.6* | i | -30.4 | 3.4 | 6.2 | 98.4* | 64.1*
Cc1cccc(CNC(=O)c2ccc3c(c2)N(C)CCS3)c1 | 55.8* | -7.4 | -81.3 | 7.2 | -11.4 | 34.1* | 37.9*
CCOCCCNC(=O)c1cc2c(-c3ccc(Cl)cc3)nn(C)c2s1 | 62.6* | -0.1 | -7.5 | 12.0 | 12.9 | 71.1* | 55.0*
Nc1nc2ccccc2cc1-c1cccs1 | 68.9* | -3.0 | -84.3 | 1.0 | 8.3 | 76.2* | 62.2*
CCCCNC(=O)C[C@@H]1C(=O)N(CCc2ccc(Cl)cc2)C2=CCCCC[C@]21C(=O)OC | . | . | 14.3 | . | . | . | .
CNC(=O)c1ccc(-c2sc3nc(N4CCOCC4)c4c(c3c2N)CC(C)(C)OC4)o1 | 40.9* | . | -9.9 | 24.3 | 1.2 | 45.5* | 29.9*
CC1(C)N=C(SCC(=O)Nc2ccc(Cl)cc2)C(c2ccccc2)=N1 | -5.0 | . | -10.3 | 0.0 | 1.6 | . | .
Cc1cc(-c2nc3ncccc3o2)ccc1NC(=S)NC(=O)c1ccco1 | 32.9* | -0.1 | -15.3 | 10.5 | 4.2 | 39.4* | 32.2*
Cc1ccc(NC(=O)Cc2ccc(OC(F)F)cc2)c(S(=O)(=O)N2CCOCC2)c1 | . | . | 4.3 | . | . | . | .
O=C1c2cccc3cccc(c23)C(=O)N1OS(=O)(=O)c1ccc(Cl)cc1 | -3.1 | -1.8 | 7.8 | 5.2 | -5.2 | . | .
Cc1c(OC(C)C(=O)NCCCN2CCOCC2)ccc2c1oc(=O)c1ccccc12 (stereo not given) | 74.3* | -1.5 | -77.5 | -5.5 | -1.1 | 2.4 | -4.9
COc1ccc(S[C@]2(C(=O)N3CCN(c4ncccn4)CC3)CC(=O)N(c3ccc4ccccc4c3)[C@@H]2c2ccc(OC)cc2)cc1 | . | . | -5.0 | . | . | . | .
OC1CCC(Nc2ccn3nc(-c4cccc(OCc5ccccc5)c4)cc3n2)CC1 (stereo not given) | 29.1* | . | -22.0 | 7.6 | . | 54.1* | 38.7*
CCc1cc(=O)oc2cc(C)cc(OC(C)C(=O)NCCCN3CCCC3=O)c12 (stereo not given) | 86.7* | 1.1 | -21.1 | -2.2 | 0.8 | 0.7 | 1.0
COc1ccc(-c2nnc(SCC(=O)Nc3ccc(S(=O)(=O)Nc4nccs4)cc3)n2-c2ccc(OC)cc2)cc1 | . | . | 13.0 | . | . | . | .
Cc1ccc(C(C)C)c(OCc2nn(CC(=O)c3ccc(Cl)cc3)c3[n+]2CCCCC3)c1 | -1.1 | 8.2 | 9.5 | -6.3 | 100.2 | . | .
CCCCOc1ccc(C(=O)n2ccc3ccc(-c4ccc5ccn(Cc6ccc(OC)cc6)c5c4)cc32)cc1 | . | . | 15.8 | . | . | . | .
COc1ccc(OC)c(S(=O)(=O)N2CCCC(C(=O)N3CCN(Cc4ccccc4)CC3)C2)c1 (stereo not given) | . | . | 10.0 | . | . | . | .
Cc1cc(OCC(=O)NCc2cccnc2)c2c3c(c(=O)oc2c1)CCCC3 | 105.5* | -0.1 | -9.6 | 3.7 | -6.8 | 54.9* | 36.9*
Cc1cc(O)cc(=O)n1-c1cc(C(F)(F)F)cc(C(F)(F)F)c1 | . | . | -3.0 | . | . | . | .
CCCN1CCCCC(NC(=O)c2ccc(C)cc2C)C1=O (stereo not given) | . | . | -0.8 | . | . | . | .
SMILES | Mtb FBA inh | RecA splice inh | CCHF vOTU inh | GDH-TPI counter-1 | Mtb betalactam | Mtb FBA inh conf | GDH-TPI counter-2 | others
COCCCNC(=S)N/N=C/c1cccc(OC)c1O | 5.1 | -8.2 | -3.3 | 3.8 | 96.2 | . | .
Clc1ccc(N2N=C(c3cccs3)CC2c2ccco2)cc1 (stereo not given) | 81.0* | -14.3 | -10.7 | 3.4 | 2.8 | 82.3* | 55.1*
O=C(NCCNC1CCC(c2ccccc2)CC1)c1cccs1 (stereo not given) | 0.7 | -1.9 | -2.1 | 5.0 | -6.6 | . | .
CCCC(=O)Nc1ccc2oc(-c3cccnc3)nc2c1 | 74.3* | -0.5 | -48.7 | 3.3 | -6.1 | 169.0* | 138.4*
CCSc1nc(-c2ccc(OC)cc2)ccc1C#N | 42.3* | 3.1 | -16.5 | 13.3 | 79.9 | 83.9* | 80.2*
Cc1ccc(-c2cc(-c3nnc(SCc4cccc5ccccc45)n3N)[nH]n2)cc1 | . | . | 14.1 | . | . | . | .
Cc1ccc2c(C)cc[n+](CCCS(=O)(=O)[O-])c2c1 | 43.5* | 4.1 | -1.6 | 12.6 | -3.7 | 13.1 | 5.0 | GDH-TPI DR=>10
CC1CCCCN1Cc1c(O)ccc2c(=O)c(-c3ccc(Br)cc3)coc12 (stereo not given) | 41.6* | -1.9 | -70.1 | 16.2 | . | + | 163.9*
COc1ccc2oc(C(=O)NC3(C)CCS(=O)(=O)C3)c(C)c2c1 (stereo not given) | 39.5* | -3.8 | -6.1 | 12.0 | -9.9 | + | +
N=c1c(C(=O)NCCN2CCOCC2)cc2c(=O)n3ccccc3nc2n1Cc1ccc(F)cc1 | 40.3* | -107.6 | -48.4 | 0.0 | 7.1 | 102.8* | 80.7*
COc1cccc(/C=N/Nc2ncnc3c2ncn3Cc2ccccc2)c1O | -3.6 | 2.5 | 9.4 | 19.9 | 6.9 | . | .
COc1ccc(CNCc2ccc(OC)c3ccccc23)cc1 | 56.9* | 0.7 | 26.2 | -2.1 | 5.8 | 11.4 | -5.2 | GDH-TPI DR=>10
COC(=O)[C@]12C[C@H](CC(=O)N3CCN(C(=O)C4CC4)CC3)C(=O)N(Cc3ccc(Cl)cc3Cl)C1=C[C@H](C(C)(C)C)O[C@@H]2C | . | . | 19.7 | . | . | . | .
O=c1[nH]c(NCCO)nc2c1C1(CCCCC1)Cc1ccccc1-2 | 97.7* | . | -86.9 | 13.0 | -0.8 | -3.7 | -6.9
COC(=O)[C@@H]1N=C(c2ccc(OC)cc2)O[C@]12C(=O)N(Cc1cn(Cc3ccccc3)nn1)c1cccc(Cl)c12 | . | . | 2.3 | . | . | . | .
CCN1C(=O)c2ccc(C(=O)NCc3ccc4c(c3)OCO4)cc2C1=O | 0.0 | 0.2 | -10.1 | 7.0 | 14.0 | . | .
Cc1cc(OCC(=O)NCCCN2CCCC2=O)c2c(C)cc(=O)oc2c1 | 103.2* | 4.2 | -26.6 | 10.9 | -3.6 | -7.8 | -5.5
CCc1cc(=O)oc2cc(C)cc(OCC(=O)N3CCC(C(=O)O)CC3)c12 | 76.0* | 3.0 | -29.8 | 14.7 | 0.2 | 120.9* | 108.9*
Cc1ccc(-c2cc[n+](Cc3ccccc3)cc2)cc1 | 66.6* | -1.9 | -3.0 | 10.5 | -9.8 | + | +
CSc1nc2nc(C)cc(-c3ccccc3)n2n1 | 24.5 | 0.7 | 3.8 | 9.2 | -17.4 | . | .
Cc1cc(C)c(S(=O)(=O)/N=C2\C=C(NS(=O)(=O)c3ccccc3)C(=O)c3ccccc32)c(C)c1 | -2.6 | 3.9 | 20.3 | -0.4 | 0.9 | . | .
CCC(C)Sc1cccc(-c2nc3cc(C)ccn3c2NC2CCCCC2)c1 (stereo not given) | 45.2* | . | 11.2 | 23.8 | 86.9 | 139.8* | 132.9*
CCCN(CCC)CCCNC(=O)c1cn(CCOC)c(=O)c2c1c1ccccc1n2C | 32.3* | -0.9 | -43.1 | 20.1 | . | 118.4* | 89.9*
COc1cc(-c2cnc3c(NC=O)cc(-c4ccc(N5CCN(C)CC5)cc4)cn23)cc(OC)c1OC | 1.1 | . | 13.7 | 10.7 | . | . | .
CC1CN(c2oc(-c3ccco3)nc2C#N)CC(C)O1 (stereo not given) | 88.0* | -1.3 | -19.8 | 13.5 | -5.1 | 138.5* | 92.8*

Screens deposited in PubChem by several laboratories.
